Data as given in the supplement of paper PMC10849652.
The full data set covers some 7,900 targets. This sample favours those with a hit. About 0.6% of all pairs of compound and target were hits.

compound: C=CC(=O)N1CCC[C@@H](n2nc(-c3ccc(Oc4ccccc4)cc3)c3c(N)ncnc32)C1 [ibrutinib]; assay: log2 fold change, soluble protein after heating vs DMSO (PISA); higher = thermal stabilisation; K562 cells, 10 uM, 30 min; active = over 0.2 and 3.5 SD of the protein, either way, in both replicates (recomputed)
In short: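 Quantification of soluble protein used TMTpro 16plex LC-MS/MS, with channel sums equalised. Samples were the supernatant after 21,000xg for 90 min of pooled aliquots from K562 cells (2×10^6 cells/mL) treated with 10 μM compound for 30 min, heated for 3 min over 48°C-58°C, and extracted in PBS with 0.5% NP-40 at 4°C. Values, from duplicates, describe thermal stability against control samples on a log2 fold-change scale.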

Sequence of UniProt P53609 (P53609 whole entry, looked up): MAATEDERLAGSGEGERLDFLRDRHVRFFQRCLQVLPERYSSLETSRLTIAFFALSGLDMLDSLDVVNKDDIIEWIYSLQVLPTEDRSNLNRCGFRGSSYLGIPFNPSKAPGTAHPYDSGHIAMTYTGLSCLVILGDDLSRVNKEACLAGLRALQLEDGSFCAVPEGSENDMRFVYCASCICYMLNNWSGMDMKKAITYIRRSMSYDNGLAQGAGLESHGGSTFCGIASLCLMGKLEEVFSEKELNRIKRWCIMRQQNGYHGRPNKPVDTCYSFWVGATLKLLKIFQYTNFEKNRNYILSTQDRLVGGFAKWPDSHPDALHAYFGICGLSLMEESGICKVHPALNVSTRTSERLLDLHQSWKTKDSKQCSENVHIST
Sequence of UniProt O75400 (O75400 whole entry, looked up): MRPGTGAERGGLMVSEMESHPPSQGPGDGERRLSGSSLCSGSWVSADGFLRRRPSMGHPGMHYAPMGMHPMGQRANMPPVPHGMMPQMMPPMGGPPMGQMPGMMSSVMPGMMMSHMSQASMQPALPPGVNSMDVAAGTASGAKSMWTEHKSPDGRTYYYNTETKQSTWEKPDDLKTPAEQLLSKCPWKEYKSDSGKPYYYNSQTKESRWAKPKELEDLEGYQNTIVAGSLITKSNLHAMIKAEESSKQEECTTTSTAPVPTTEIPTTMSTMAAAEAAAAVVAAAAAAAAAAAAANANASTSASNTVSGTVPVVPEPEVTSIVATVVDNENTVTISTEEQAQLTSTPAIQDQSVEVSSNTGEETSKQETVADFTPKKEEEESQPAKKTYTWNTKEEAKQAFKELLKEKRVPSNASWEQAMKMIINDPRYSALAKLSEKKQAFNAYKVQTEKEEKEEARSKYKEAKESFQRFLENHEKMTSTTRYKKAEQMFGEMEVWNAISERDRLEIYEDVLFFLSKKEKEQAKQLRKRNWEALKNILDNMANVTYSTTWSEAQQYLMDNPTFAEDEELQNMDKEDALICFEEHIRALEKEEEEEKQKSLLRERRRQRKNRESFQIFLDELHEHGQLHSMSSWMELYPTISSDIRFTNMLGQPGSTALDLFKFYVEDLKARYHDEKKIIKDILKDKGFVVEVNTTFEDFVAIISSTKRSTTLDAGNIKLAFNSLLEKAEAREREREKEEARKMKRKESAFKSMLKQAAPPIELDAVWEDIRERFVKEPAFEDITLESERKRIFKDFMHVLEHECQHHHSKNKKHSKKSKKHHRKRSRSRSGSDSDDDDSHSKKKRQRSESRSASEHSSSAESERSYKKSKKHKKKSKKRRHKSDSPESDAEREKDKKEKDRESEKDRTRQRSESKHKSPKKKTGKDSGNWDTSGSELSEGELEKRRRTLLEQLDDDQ
Sequence of UniProt P49585 (P49585 whole entry, looked up): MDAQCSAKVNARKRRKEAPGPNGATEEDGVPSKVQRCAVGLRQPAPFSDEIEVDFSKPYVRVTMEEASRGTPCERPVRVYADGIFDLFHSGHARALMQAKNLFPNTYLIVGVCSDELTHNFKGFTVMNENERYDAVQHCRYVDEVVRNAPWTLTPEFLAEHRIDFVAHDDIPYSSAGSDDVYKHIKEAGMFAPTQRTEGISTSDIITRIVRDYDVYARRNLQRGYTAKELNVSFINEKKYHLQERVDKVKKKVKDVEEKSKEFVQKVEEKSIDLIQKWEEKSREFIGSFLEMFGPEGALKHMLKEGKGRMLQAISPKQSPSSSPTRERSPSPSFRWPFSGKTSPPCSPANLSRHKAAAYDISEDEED
Sequence of UniProt P09884 (P09884 whole entry, looked up): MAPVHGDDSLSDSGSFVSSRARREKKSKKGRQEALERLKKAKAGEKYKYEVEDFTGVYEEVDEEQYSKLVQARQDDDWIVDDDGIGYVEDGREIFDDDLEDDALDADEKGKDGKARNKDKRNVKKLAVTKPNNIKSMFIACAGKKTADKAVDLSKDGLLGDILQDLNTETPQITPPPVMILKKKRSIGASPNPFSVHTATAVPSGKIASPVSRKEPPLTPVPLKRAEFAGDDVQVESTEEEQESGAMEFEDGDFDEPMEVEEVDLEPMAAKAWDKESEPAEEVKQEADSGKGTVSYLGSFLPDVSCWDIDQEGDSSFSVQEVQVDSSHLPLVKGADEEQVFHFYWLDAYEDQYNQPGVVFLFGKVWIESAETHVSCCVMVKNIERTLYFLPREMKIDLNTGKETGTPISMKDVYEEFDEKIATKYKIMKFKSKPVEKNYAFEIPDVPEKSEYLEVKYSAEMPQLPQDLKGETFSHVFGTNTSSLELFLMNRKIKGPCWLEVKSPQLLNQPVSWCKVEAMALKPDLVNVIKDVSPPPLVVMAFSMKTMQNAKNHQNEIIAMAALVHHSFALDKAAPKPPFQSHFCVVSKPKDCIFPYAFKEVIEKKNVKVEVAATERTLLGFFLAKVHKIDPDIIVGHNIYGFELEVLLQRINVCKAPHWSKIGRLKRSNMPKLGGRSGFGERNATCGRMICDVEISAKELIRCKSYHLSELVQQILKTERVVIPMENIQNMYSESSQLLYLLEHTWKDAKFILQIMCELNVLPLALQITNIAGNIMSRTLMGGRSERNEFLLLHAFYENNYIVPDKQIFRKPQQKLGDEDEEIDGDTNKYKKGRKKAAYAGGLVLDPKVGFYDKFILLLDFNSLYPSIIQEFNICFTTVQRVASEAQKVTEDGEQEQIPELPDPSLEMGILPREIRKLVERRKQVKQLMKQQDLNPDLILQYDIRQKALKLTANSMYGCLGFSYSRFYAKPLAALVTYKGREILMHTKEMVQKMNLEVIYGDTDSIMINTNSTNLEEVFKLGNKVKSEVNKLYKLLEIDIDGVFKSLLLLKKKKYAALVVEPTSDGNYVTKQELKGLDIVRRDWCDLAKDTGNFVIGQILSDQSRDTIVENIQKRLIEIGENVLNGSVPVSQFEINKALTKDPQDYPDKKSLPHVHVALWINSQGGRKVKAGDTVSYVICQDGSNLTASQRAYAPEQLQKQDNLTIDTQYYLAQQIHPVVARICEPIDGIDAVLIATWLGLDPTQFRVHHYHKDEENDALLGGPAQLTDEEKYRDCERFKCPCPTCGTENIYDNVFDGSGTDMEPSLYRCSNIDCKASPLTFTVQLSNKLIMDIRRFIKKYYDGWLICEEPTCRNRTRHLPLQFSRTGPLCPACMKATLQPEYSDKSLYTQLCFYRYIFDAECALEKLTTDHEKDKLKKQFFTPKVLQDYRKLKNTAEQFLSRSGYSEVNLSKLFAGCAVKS
Sequence of UniProt P42338 (P42338 whole entry, looked up): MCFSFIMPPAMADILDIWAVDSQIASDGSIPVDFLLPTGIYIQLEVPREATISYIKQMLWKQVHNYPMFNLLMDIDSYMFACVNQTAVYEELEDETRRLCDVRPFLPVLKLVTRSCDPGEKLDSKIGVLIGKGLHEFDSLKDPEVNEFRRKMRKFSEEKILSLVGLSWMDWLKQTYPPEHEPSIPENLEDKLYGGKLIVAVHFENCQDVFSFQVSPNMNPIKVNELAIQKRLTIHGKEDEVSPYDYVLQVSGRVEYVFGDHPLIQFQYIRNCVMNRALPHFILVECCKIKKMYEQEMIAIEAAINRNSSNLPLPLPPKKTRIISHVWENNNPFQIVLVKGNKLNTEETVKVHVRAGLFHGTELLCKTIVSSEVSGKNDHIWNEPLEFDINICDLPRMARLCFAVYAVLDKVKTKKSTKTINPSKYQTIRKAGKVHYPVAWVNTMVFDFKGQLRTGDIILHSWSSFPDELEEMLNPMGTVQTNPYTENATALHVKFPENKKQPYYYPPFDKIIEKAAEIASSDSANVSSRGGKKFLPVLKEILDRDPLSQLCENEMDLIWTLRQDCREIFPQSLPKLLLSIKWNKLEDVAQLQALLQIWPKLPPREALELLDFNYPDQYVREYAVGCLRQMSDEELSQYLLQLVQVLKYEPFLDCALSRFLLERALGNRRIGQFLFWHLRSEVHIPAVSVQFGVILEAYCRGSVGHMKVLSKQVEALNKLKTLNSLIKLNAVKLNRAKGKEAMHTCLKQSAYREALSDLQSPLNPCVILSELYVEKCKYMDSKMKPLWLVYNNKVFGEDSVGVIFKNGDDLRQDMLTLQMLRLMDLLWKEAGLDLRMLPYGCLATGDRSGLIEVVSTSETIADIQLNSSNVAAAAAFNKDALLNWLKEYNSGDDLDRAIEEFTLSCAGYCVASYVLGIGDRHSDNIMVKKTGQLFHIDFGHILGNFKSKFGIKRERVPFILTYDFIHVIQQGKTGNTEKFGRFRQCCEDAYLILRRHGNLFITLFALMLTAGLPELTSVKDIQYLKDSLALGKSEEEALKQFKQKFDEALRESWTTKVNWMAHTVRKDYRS
Sequence of UniProt Q92968 (Q92968 whole entry, looked up): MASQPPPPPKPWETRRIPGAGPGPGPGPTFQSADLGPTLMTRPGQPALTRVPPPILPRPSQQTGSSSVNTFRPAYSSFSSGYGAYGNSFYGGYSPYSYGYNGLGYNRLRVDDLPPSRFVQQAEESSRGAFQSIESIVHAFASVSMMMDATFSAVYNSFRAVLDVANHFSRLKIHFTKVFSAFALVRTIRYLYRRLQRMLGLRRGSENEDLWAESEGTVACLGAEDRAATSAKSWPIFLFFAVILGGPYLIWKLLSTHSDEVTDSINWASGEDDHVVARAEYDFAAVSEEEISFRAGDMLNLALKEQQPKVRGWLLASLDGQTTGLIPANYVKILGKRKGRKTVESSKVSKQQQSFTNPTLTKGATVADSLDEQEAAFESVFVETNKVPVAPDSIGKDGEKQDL
Sequence of UniProt Q9BRP1 (Q9BRP1 whole entry, looked up): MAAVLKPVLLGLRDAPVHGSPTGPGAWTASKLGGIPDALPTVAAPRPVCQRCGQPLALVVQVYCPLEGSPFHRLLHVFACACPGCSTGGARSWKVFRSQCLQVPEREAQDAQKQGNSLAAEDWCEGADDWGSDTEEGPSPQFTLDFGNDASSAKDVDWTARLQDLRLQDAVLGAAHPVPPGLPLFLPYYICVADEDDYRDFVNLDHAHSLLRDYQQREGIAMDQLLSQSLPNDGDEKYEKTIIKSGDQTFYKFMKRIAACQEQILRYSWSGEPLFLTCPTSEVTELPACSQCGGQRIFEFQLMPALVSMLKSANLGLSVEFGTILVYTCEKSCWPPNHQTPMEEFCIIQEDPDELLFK

log2 fold change, inactive:
PHF5A (UniProt Q7RTV0) 0.001, PRKAR2A (UniProt P13861) 0.013, PRUNE1 (UniProt Q86TP1) -0.058, POMP (UniProt Q9Y244) -0.002, PPT2 isoform 3 (UniProt Q9UMR5) 0.036, PIP4P1 isoform 2 (UniProt Q86T03) 0.003, POLD1 (UniProt P28340) 0.021, PGGT1B (UniProt P53609) -0.004, PPP1R14A (UniProt Q96A00) -0.01, PRMT3 (UniProt O60678) -0.102, PEX11B (UniProt O96011) 0.04, PCYT1A (UniProt P49585) -0.032, PISD (UniProt Q9UG56) -0.038, PSMD5 (UniProt Q16401) -0.004, PRPF40A (UniProt O75400) -0.085, PDIK1L (UniProt Q8N165) -0.205, PMPCA (UniProt Q10713) -0.008, PDCD2L (UniProt Q9BRP1) -0.006, PSMC6 (UniProt P62333) 0, PRKAB1 (UniProt Q9Y478) -0.02, PDSS2 (UniProt Q86YH6) 0.074, POLA1 (UniProt P09884) -0.06, PGM3 isoform 4 (UniProt O95394) -0.016, PSMD3 (UniProt O43242) -0.031, PARL (UniProt Q9H300) 0.007, PEX13 (UniProt Q92968) -0.067, PURA (UniProt Q00577) 0.096, PSMB4 (UniProt P28070) 0.006, PIK3CB (UniProt P42338) -0.049, PPP2R5C isoform 4 (UniProt Q13362) -0.051, PUF60 (UniProt Q9UHX1) -0.018, PRKACA (UniProt P17612) -0.011, PRPSAP2 (UniProt O60256) 0.008, PHKA2 (UniProt P46019) -0.095, PTPN12 (UniProt Q05209) -0.008, RAB11FIP1 (UniProt Q6WKZ4) -0.009
